Drawing on PubChem BioAssay AID430 (Sanford-Burnham Center for Chemical Genomics, 2006), this text covers cytotoxicity for 96 compounds.

The whole screen tested about 63,000 compounds, of which about 1,100 (1.7%) were called active. This is one part of a sample in which actives are shown more often than they occur. Potency and affinity values are given separately. Values without a mark were called inactive. No stated cut-off is given here; in the data, active means cytotoxicity above about 50%; inactive means the rest.

This assay can be described thus: HPDE-C7 pancreatic duct cell viability loss – fluorescence, HTS (AID 430).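 Further: cells exposed to compound for 48 hours before viability readout; 0% = vehicle and 100% = reference cytotoxic drug.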 As to conditions: HPDE-C7 pancreatic duct cells viability, at 10 µM, active compounds read high.
As to `COc1cccc(-n2c(CNC(=O)OC(C)(C)C)n[nH]c2=S)c1`, the cytotoxicity was 2.9%. Consider `Cc1cccc(N2CCN(c3nnnn3-c3ccccc3)CC2C)c1` (stereo unspecified), for which the cytotoxicity is 0.6%. In the case of `O=C(Cc1cccs1)Nc1nc(-c2ccccc2)cs1`, the cytotoxicity was -35.2%. The same measure for `COc1cc2c(=O)n(Cc3ccco3)c(=O)n(CC(=O)c3ccc(Br)cc3)c2cc1OC`: 86% (active). Take `CC(C)CCN1C(=O)CCC1(C)C(=O)NC1CCCCCC1` (stereo unspecified): the cytotoxicity is -16.5%. With `COC(=O)c1ccc(-c2nc3ccccc3o2)cc1`, the cytotoxicity is -9.2%. The figure for `O=C(Nc1nc2c(s1)COc1ccccc1-2)c1cccs1` is 9.6%; for `CCOCCCN1CC(C(=O)NCCc2ccccc2)CC1=O` (stereo unspecified) it is -5.3%. With `Cn1c(=O)c2c(ncn2CC(=O)N2CCN(c3ccc(F)cc3)CC2)n(C)c1=O`, the cytotoxicity is 4.3%. The figure for `CCC1Sc2ccccc2N(CC(=O)NCCC(C)C)C1=O` (stereo unspecified) is -14.5%; for `COCCN1Cc2cccc(C(=O)NCc3ccc4c(c3)OCO4)c2C1=O` it is -2.7%; for `C=CCOc1ccc(/C(O)=C2/C(=O)C(=O)N(CCN3CCOCC3)C2c2ccc(C)cc2)cc1` (stereo unspecified) it is -1.1%. `O=C(NC1CCCCC1)NC1(C(=O)NCCCN2CCOCC2)CCCCC1`: the cytotoxicity was -1.8%. As for `COC(=O)CSC1=C(C#N)C(c2ccccc2)CC(=O)N1` (stereo unspecified), the cytotoxicity is -10%. The figure for `CCOC(=O)c1ccc2c(c1)nc(SC/C(O)=C(\C#N)c1nc3ccccc3[nH]1)n2CC` is 16.2%; for `N#Cc1ccsc1NC(=O)CSc1ncn[nH]1` it is -0.1%; for `Cc1c2c(nc3nc4ccccc4n13)CC(C)(C)CC2=O` it is 0.8%. The same measure for `COc1ccc(CCNc2nc(-c3sc(N)nc3C)cs2)cc1OC`: 16%; for `Cc1cc(C)cc(OCc2nnc(SCC(=O)c3ccc(Br)cc3)o2)c1`: -22.5%; for `CCOC(=O)Nc1ccc2c(c1)Sc1ccccc1N2C(=O)CCN1CCOCC1`: 11.7%.

Consider `CCC(C)SCc1nc2ccccc2[nH]1` (stereo unspecified), for which the cytotoxicity is -5.4%.

On to `O=C(CN1CCOc2ccccc21)N1CCCC1`, for which the cytotoxicity is 4.1%. The same measure for `CCOC(=O)c1ccc(OCC(=O)c2ccc(O)cc2O)cc1`: -2.2%; for `CCOC(=O)c1ccc2c(c1)nc(SCc1cn3ccsc3n1)n2CC`: 19.7%; for `Cc1ccc(-c2nnn(CCC(=O)N3CCCCC3C)n2)cc1` (stereo unspecified): -5.2%. For the compound `COCCCn1c(-c2ccsc2)nc2c1c(=O)[nH]c(=O)n2Cc1ccccc1`, the cytotoxicity is -11%.

Take `O=C1CC(N2CCN(c3nc4ccccc4s3)CC2)C(=O)N1Cc1cccs1` (stereo unspecified): the cytotoxicity is 12.3%. The figure for `COc1ccc(C2=CC(c3c(C)nn(-c4ccccc4)c3Cl)n3nnnc3N2)cc1OC` (stereo unspecified) is 72.4% (active); for `Cc1cccc(C)c1NC(=O)c1cc(S(=O)(=O)N2CCOCC2)ccc1F` it is -47.4%. Regarding `Cc1ccc(NS(=O)(=O)c2ccc(OCC(=O)NCc3ccco3)cc2)cc1`, the cytotoxicity is 6.8%. Consider `CN(C)/C=c1\sc2c(C#N)cc(C(=O)c3ccc(Br)cc3)n2c1=O`, for which the cytotoxicity was -29.6%.

`O=C(CSc1nc(O)cc(=O)[nH]1)N1CCCc2ccccc21`: the cytotoxicity is 2.5%. Regarding `Cc1ccc(SC(C)C(=O)N2CCCC2)cc1` (stereo unspecified), the cytotoxicity is 5.9%. The same measure for `O=c1c2ccccc2oc2ncccc12`: -24.9%. With `COc1ccc(OC)c(Nc2nc(-c3sc(N)nc3C)cs2)c1`, the cytotoxicity was 34.5%.

With `Cc1ccc(C(=O)Nc2cccc(C(=O)NCc3ccco3)c2)cc1`, the cytotoxicity was 62.7% (active). As to `COc1ccc(-c2nnc(COc3ccc4ccccc4c3)o2)cc1OC`, the cytotoxicity was 4.4%. The figure for `Clc1ccccc1CSc1ncccn1` is -5.2%.

On to `CCCCN(CC)S(=O)(=O)c1ccc(C(=O)Nc2nnc(COC)o2)cc1`, for which the cytotoxicity is 17.5%. The same measure for `CCOc1ccc(S(=O)(=O)Nc2cccnc2)cc1`: -3.5%.

`Cc1cccc(N(CC(=O)NC2CCCC2)C(=O)CS(=O)CC(=O)Nc2ccc3c(c2)OCO3)c1` (stereo unspecified): the cytotoxicity is 0.1%. As for `Cn1c(Cc2ccccc2)nnc1SCC(=O)Nc1ccccc1N1CCOCC1`, the cytotoxicity is 2.9%. The figure for `COc1cccc(-c2cc(C(F)(F)F)nc(N3CCN(c4ccccc4)CC3)n2)c1` is 72.4% (active); for `CCOC(=O)Cc1nnc(NC(=O)CSc2nnc3c4ccccc4n(C(C)C)c3n2)s1` it is -15%; for `O=C(NCc1ccccn1)c1coc(=O)c(Br)c1` it is 52.2% (active).

`O=C(c1ccc2c(c1)OCO2)N1CCCc2ccccc21`: the cytotoxicity is -12.5%. The figure for `C=C(C)COc1ccc(-c2[nH]ncc2Oc2ccccc2OCC)c(O)c1` is 86% (active). On to `CC1Cc2nc(SCC(=O)N3CCc4ccccc43)n(C)c(=O)c2S1` (stereo unspecified), for which the cytotoxicity was -19.6%. As to `CCN1CCN(C(c2cccs2)C(C)NC(=O)c2ccccc2)CC1` (stereo unspecified), the cytotoxicity was 2.9%.

In the case of `Cc1ccc(S(=O)(=O)c2c(C)nn(C(C)(C)C)c2OC(=O)c2ccco2)cc1`, the cytotoxicity is 14.5%.

`COc1ccc(CN(C(=O)c2ccccc2OC)C2CCS(=O)(=O)C2)cc1` (stereo unspecified): the cytotoxicity is -0.4%. The same measure for `CCOC(=O)c1c(NC(C)=O)sc2c(O)c(CN3CCN(CC)CC3)ccc12`: 68% (active); for `CCn1cc(Br)c(C(=O)N(C)Cc2ccccc2)n1`: -2.4%. The same measure for `CN(Cc1ccccc1)C(=O)CSc1nnc(-c2ccco2)n1-c1ccccc1`: -10.3%; for `Cc1cc(C(=O)OCC(=O)N2CCN(c3ccccc3)CC2)c2ccccc2n1`: -8.3%; for `CC(=O)Oc1ccc(N2C(=O)C3C(C2=O)C2(C)C=CC3(C)O2)cc1` (stereo unspecified): -4%. The figure for `COc1ccc(OC)c(NC(=O)c2cc(-c3ccc(C)cc3O)n[nH]2)c1` is -13.3%; for `O=c1c2ccccc2c(/C=N/c2ncn[nH]2)c(O)n1Cc1ccccc1` it is 5.2%.

On to `O=C(Nc1ccccc1N1CCN(C(=O)c2ccc(Cl)cc2)CC1)c1cc2ccccc2o1`, for which the cytotoxicity was -2.7%. The figure for `Cc1nc2sc3c(c2c2nnc(SCC(=O)NCc4ccco4)n12)CCCC3` is -3.2%; for `Cc1cc(C)n2nc(SCC#N)nc2n1` it is 1.5%.

For `Cc1nc2c3c4c(sc3n3c(SCC(=O)NCc5ccco5)nnc3n2n1)COC(C)(C)C4`, the cytotoxicity is -6.3%. The figure for `CC1=C(C(N)=O)C(c2cccnc2)n2nc(-c3cccc(C)c3)nc2N1` (stereo unspecified) is -15.3%; for `CCOC(=O)c1cccc(C(=O)OCC)n1` it is -1%; for `Cc1ccc(NC(=O)C2CCCN2S(=O)(=O)c2ccc(F)cc2)c(C)c1` (stereo unspecified) it is -6.1%. The figure for `Cc1cccc(S(=O)(=O)c2c(N)n(/N=C/c3cccnc3)c3nc4ccccc4nc23)c1` is 28.2%; for `CCOC(=O)COc1ccc(S(=O)(=O)NCCC2=CCCCC2)cc1` it is 50.3% (active). Regarding `O=C(Nc1ccon1)c1ccc2c(c1)OCO2`, the cytotoxicity was -3.5%. Turning to `C=CCOC(=O)c1[nH]c2c(c1C)C(=O)CC(c1cc(OC)c(OC)c(OC)c1)C2` (stereo unspecified), the cytotoxicity is -23.8%.

In the case of `O=S(=O)(Nc1nnc(-c2ccccc2)s1)c1ccc(Cl)cc1`, the cytotoxicity is 8.8%. The figure for `CCOC(=O)c1cccc(NC(=O)CSc2nnc(-c3ccncc3)n2CCCOC)c1` is -11.4%; for `N=c1n(CC(=O)O)c2ccccc2n1Cc1ccccc1Cl` it is -13.9%; for `CCn1c(=O)cc(C(=O)OC)sc1=Nc1ccc(F)c(F)c1` it is 17.4%.

With `CSCCC(C(=O)Nc1ccc2c(c1)OCO2)N1C(=O)c2ccccc2C1=O` (stereo unspecified), the cytotoxicity was 0.6%. The same measure for `COc1ccccc1-c1nnc(Nc2nc3c(OC)cccc3s2)o1`: 54.9% (active); for `O=C(Nc1nnc(-c2ccccc2Cl)o1)c1ccco1`: 6.6%. Consider `CCOc1ccc(OCc2ccc(C(=O)NCc3ccncc3)o2)cc1`, for which the cytotoxicity is -3%. The same measure for `COc1cccc(N2CCN(CC(=O)Nc3nnc(-c4ccccc4)s3)CC2)c1`: 21.2%. The same measure for `COCCNC(=O)C(C)OC(=O)c1cc2occc2n1C` (stereo unspecified): -3.5%; for `Cc1ccc(Nc2nc(CSc3nnnn3-c3ccccc3)cc(=O)[nH]2)cc1`: 12%.

On to `COC(=O)c1oc2ccc(Br)cc2c1-n1cccc1`, for which the cytotoxicity was 1.1%. With `O=C1C(=C2CCCCC2)SC(=S)N1Cc1ccco1`, the cytotoxicity was 60.9% (active).

Regarding `N#CC1=C(N)C(C#N)(C#N)[C@H](c2ccoc2)[C@H]2CN(Cc3ccccc3)CC=C12`, the cytotoxicity is 72% (active). The figure for `Clc1ccc(OCc2nc(-c3ccncc3)no2)c(Cl)c1` is -6.9%; for `COc1ccc(OC)c(Nc2cc(C)nc3ccccc23)c1` it is -3.8%.

For `CC1CCN(CCCNC(=O)C2CCN(S(=O)(=O)N3CCCCC3)CC2)CC1`, the cytotoxicity was -11.8%.

In the case of `FC(F)C(F)(F)C(F)(F)C(F)(F)c1cc(-c2ccccc2)n[nH]1`, the cytotoxicity was 83.3% (active). `CCCOc1ccc(S(=O)(=O)NCCN2CCOCC2)c2ccccc12`: the cytotoxicity is -13.1%. The same measure for `CCOC(=O)CC(=O)CSc1nc2c(c(C)c1C#N)CCC2`: 52.6% (active). For the compound `Cc1csc(NC(=O)C2CCC(C)(C(=O)O)C2(C)C)n1` (stereo unspecified), the cytotoxicity is -12.1%. As for `CCc1ccc(-c2nc(CN3CCC(C(=O)N4CCN(c5ccccc5)CC4)CC3)c(C)o2)cc1`, the cytotoxicity is 66% (active). The figure for `CCOC(=O)N1CCN(c2ncnc3c2[nH]c2ccc(OC)cc23)CC1` is -5%; for `Cc1ccc(C(=O)CSc2nnc(-c3ccco3)n2Cc2ccccc2)cc1` it is -16.2%. The figure for `O=C(CC(SCc1ccco1)c1ccc(O)cc1)c1cccs1` (stereo unspecified) is 54.4% (active); for `Cc1ccc(CCNC(=O)c2coc3nc4ccccc4nc23)cc1` it is 27.6%. The same measure for `CCCCCCC1CC(CSc2ncn[nH]2)OC1=O` (stereo unspecified): 6.8%.
